Assay outcomes from PubChem.
cardiac RTF act: cardiac RTF calcium sensitivity activators, primary screen, biochemical, IANBD-TnC fluorescence, EC20 calcium. Troponin I, cardiac muscle (Homo sapiens) + Troponin T, cardiac muscle (Homo sapiens) + …. actives 0.24% (n = 340,000). activation, % at 7.2 µM. IANBD-labeled TnC RTF fluorescence at EC20 calcium; 0% EC20 calcium, 100% full calcium;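 active = activation above the mean over all tested compounds plus 3 SD, cut at about 30% in these data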;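 also: rise in fluorescence read as greater calcium sensitivity of cardiac thin filaments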
RTF Ca sens inh: cardiac RTF calcium sensitivity inhibitors, primary screen, biochemical, IANBD-TnC fluorescence, EC70 calcium. Troponin I, cardiac muscle (Homo sapiens) + Troponin T, cardiac muscle (Homo sapiens) + …. IANBD-labeled cardiac RTF, Ca2+ fluorescence. inhibition, % at 7.15 µM. actives 0.12% (n = 340,000);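 active = inhibition above the mean inhibition of all tested compounds plus 3 SD, cut at about 17% in these data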;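 also: assay run at fixed EC70 calcium of 1.6 mM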
CRFR2-BP ag: agonists of CRF-BP/CRF-R2 complex, primary screen, cell-based, HEK293, calcium dye fluorescence, uHTS; CRF-binding protein / CRF receptor 2 complex (human); calcium dye fluorescence (FLIPR); percent of saturating CRF peptide response; activation, % at 13.2 µM; actives 0.46% (n = 350,000); AID 588473, 2011;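 active = activation of at least 50%, plus an integration ratio under a set limit after plate pattern correction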
Myeloid diff MLP: induction of myeloid progenitor differentiation, primary screen, cell-based, flow cytometry, MLPCN library. ER-HoxA9 myeloid progenitors, lysozyme-GFP differentiation. calls only at 10 µM. actives 1% (n = 360,000). AID 624256, 2012;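 active = normalized GFP-positive differentiation at or above the plate's own cutoff, the solvent-only control mean plus 3 SD; inconclusive = no clear call, values can overlap the other calls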;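 also: cells exposed to compound for four days before flow analysis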
CRFBP-R2 block: antagonists of CRF-BP/CRF-R2 complex, primary screen, cell-based, HEK293, calcium dye fluorescence, uHTS; actives 0.59% (n = 350,000); inhibition, % at 11.8 µM; CRF-induced calcium fluorescence; AID 588475, 2011;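 active = inhibition of the ligand-induced calcium signal above about 50% at the single tested concentration, limit read from the data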
Myeloid diff CP1: inducers of myeloid progenitor differentiation, confirmation, cell-based, GFP/Mac1 flow cytometry, cherry pick 01 | shares compounds with Myeloid diff MLP | ER-HoxA9 myeloid progenitors, GFP/Mac1 double-positive flow | calls only | actives 2% (n = 2,300) | AID 651706, 2012;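 active = share of green or green-and-red cells above 9 and 9% in run 1 or 4 and 3% in run 2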
GFP autofluor: flagged as fluorescent in myeloid differentiation counter-screen | shares compounds with Myeloid diff MLP | ER-HoxA9 myeloid progenitors, no estrogen, GFP autofluorescence flow cytometry; vehicle wells 0%, positive control 100% | fluorescence response, % (no concentration beside the values) | actives 7.4% (n = 2,300);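 active = over 5% cells positive for green fluorescent reporter, or over 2% positive for both it and APC stain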
Large screens that a line does not name were inactive (follow-up assays come after a bar, where shown). An excerpt weighted towards active compounds, which were near 2.2% of everything screened.

Oc1ccccc1N=Cc1c(O)ccc2oc3c(c12)CCCC3	none | Myeloid diff CP1 inactive | GFP autofluor inactive
O[C@H]1C[C@H](c2ccc(Cl)cc2)N(CC2CCCCC2)C[C@@H]1n1cc(C2CC2)nn1	none (no result: cardiac RTF act, RTF Ca sens inh)
CCOC(=O)c1cc(C(=O)OCC)c2cc(Br)ccc2n1	Myeloid diff MLP active | Myeloid diff CP1 inactive | GFP autofluor inactive
Cc1ccccc1OCc1nnc(SCCN2CCCC2)n1-c1ccccc1	Myeloid diff MLP active | Myeloid diff CP1 inactive | GFP autofluor inactive
CCCCCN(C(=O)CCC(=O)OCC(=O)N1C(C)CCCC1C)c1c(N)n(CCCC)c(=O)[nH]c1=O (stereo not drawn)	none
COc1ccc(C(CCNCc2ccccc2)c2ccc(F)cc2)cc1 (stereo not drawn)	none | Myeloid diff CP1 inactive | GFP autofluor inactive
CCOC(=O)c1sc2nc(OCc3cccnc3)cc(C)c2c1N	none (no result: cardiac RTF act, RTF Ca sens inh, CRFR2-BP ag, CRFBP-R2 block)
O=C(NCC1CCCCC1)C12CN(Cc3ccccc3)CC1C(c1cccc([N+](=O)[O-])c1)=NO2 (stereo not drawn)	Myeloid diff MLP active | Myeloid diff CP1 inactive | GFP autofluor inactive
COc1ccc(C(CNC(=O)c2cc(S(=O)(=O)N3CCCC3)ccc2Cl)N2CCCC2)cc1 (stereo not drawn)	none
O=C(CSc1nnc2scc(-c3ccccc3)n12)N1CCCc2ccccc21	none | Myeloid diff CP1 inactive | GFP autofluor inactive
O=C(CNC(=O)c1ccc(Oc2ccccc2)cc1)OC1CCCCC1=O (stereo not drawn)	Myeloid diff MLP active | Myeloid diff CP1 inactive | GFP autofluor inactive
CCc1ccc(-c2nc(SCC(=O)N(C)C3CCS(=O)(=O)C3)n[nH]2)cc1 (stereo not drawn)	none
CC1(c2nnc(-c3ccncc3)o2)CC(c2ccccc2)=NO1 (stereo not drawn)	none
COCC(C)NCc1cccc(OC)c1OC (stereo not drawn)	none | Myeloid diff CP1 inactive | GFP autofluor inactive
Cn1c(=O)c2c(nc(SCC(=O)N3c4ccccc4CCc4ccccc43)n2C)n(C)c1=O	Myeloid diff MLP active | Myeloid diff CP1 inactive | GFP autofluor inactive
CCOc1ncccc1C(=O)N1CCN(S(=O)(=O)c2ccc3ccccc3c2)CC1	none | Myeloid diff CP1 inactive | GFP autofluor inactive
CCN1CCc2c(sc(NC(=S)NC(=O)c3ccco3)c2C(N)=O)C1	none (no result: cardiac RTF act, RTF Ca sens inh) | Myeloid diff CP1 inactive | GFP autofluor inactive
N#CCOC(=O)C1CCN(S(=O)(=O)c2ccc3c(c2)OCCO3)CC1	none
CCN(CC(=O)Nc1cc(S(=O)(=O)N2CCCCC2)ccc1C)Cc1ccccc1	none
CN(C)S(=O)(=O)N1CCC(Oc2ccc(C(=O)N3CCCCCCC3)cc2)CC1	Myeloid diff MLP inconclusive
CN(Cc1ccccc1F)C(=O)c1cccc(NC(=O)CC2SC(N3CCCCC3)=NC2=O)c1 (stereo not drawn)	none
Cc1ccc(NC(=O)C(C)OC(=O)/C=C/c2ccccc2)cc1S(=O)(=O)N1CCOCC1 (stereo not drawn)	none
Cc1ccc(-c2nc3ccc(C)cn3c2CC2CCCCC2)cc1	none (no result: cardiac RTF act, RTF Ca sens inh, CRFR2-BP ag, CRFBP-R2 block)
Cc1ccc(S(=O)(=O)N2C[C@H]3C(=O)C[C@@H](c4ccccc4)N(S(=O)(=O)c4ccc(C)cc4)[C@H]3C[C@H]2c2cccc(C)c2)cc1	Myeloid diff MLP active (no result: cardiac RTF act, RTF Ca sens inh, CRFR2-BP ag, CRFBP-R2 block) | Myeloid diff CP1 inactive | GFP autofluor inactive
COc1ccc(C(=O)N(C)Cc2cnn(Cc3ccccc3)c2)cc1S(=O)(=O)N1CCOCC1	Myeloid diff MLP inconclusive
O=C(COc1coc(CN2CCN(c3ccc(F)cc3)CC2)cc1=O)NCC1CCCO1 (stereo not drawn)	none
CN1CCN(C(=O)C2Cc3c(-c4ccc5c(c4)OCO5)ccnc3O2)CC1 (stereo not drawn)	none (no result: cardiac RTF act, RTF Ca sens inh, CRFR2-BP ag, CRFBP-R2 block)
O=C(COC(=O)c1ccc(S(=O)(=O)N2CCCCCC2)cc1)NCc1ccc(Cl)cc1	none
CCc1ccc(C(=O)C[n+]2cccc3cc(OC)ccc32)cc1	none | Myeloid diff CP1 inactive | GFP autofluor inactive
COC(=O)C1CC2=C(CCCC2=O)NC1=O (stereo not drawn)	none | Myeloid diff CP1 inactive | GFP autofluor inactive
Cc1cc(NC(=O)/C=C/c2ccccc2Cl)no1	none | Myeloid diff CP1 inactive | GFP autofluor inactive
COc1ccc(-c2nnc(SCC(=O)N(C)C3CCS(=O)(=O)C3)n2C(C)C)cc1 (stereo not drawn)	none
O=C(NCc1ccco1)c1ccc2c(c1)N(Cc1ccccc1)CCS2	none | Myeloid diff CP1 inactive | GFP autofluor inactive
Cc1cccc(NC(=O)c2ccco2)c1C	none | Myeloid diff CP1 inactive | GFP autofluor inactive
CCOc1ccc(-c2cc(C(=O)N3CCN(c4ccccn4)CC3)c3ccccc3n2)cc1	Myeloid diff MLP inconclusive
CC1CCC(NC(=O)CC(C)(C)Cc2nc3ccccc3c(=O)[nH]2)CC1 (stereo not drawn)	none | Myeloid diff CP1 inactive | GFP autofluor inactive
O=c1oc2ccccc2c2oc3cc(O)c(O)cc3c12	none
O=C(CNS(=O)(=O)c1ccccc1)Nc1cccc([N+](=O)[O-])c1	Myeloid diff MLP active | Myeloid diff CP1 inactive | GFP autofluor inactive
O=C(CC1SCCNC1=O)Nc1cccc(C(F)(F)F)c1 (stereo not drawn)	Myeloid diff MLP active | Myeloid diff CP1 inactive | GFP autofluor inactive
O=C(COC(=O)c1ccc(S(=O)(=O)N2CCCC2)cc1)NCc1ccco1	none
Cc1ccc(N=C2NC(=O)/C(=C/c3cn(C)c4ccccc34)S2)cc1C	cardiac RTF act 69, CRFR2-BP ag 64, Myeloid diff MLP active | Myeloid diff CP1 inactive | GFP autofluor 35
COc1ccc(OC(=O)CCc2c[nH]c3ccccc23)cc1	none
Cc1c(Br)c(O)c(Br)c2sc(=O)oc12	none | Myeloid diff CP1 inactive | GFP autofluor inactive
Fc1cccc(CO/N=C/c2c(-c3ccccc3)nc3ccc(Cl)cn23)c1	none
CN(C(=O)c1cccc(NC(=O)Cc2ccc(NC(=O)C3CCN(C(=O)C4CC4)CC3)cc2)c1)C1CCCCC1	none | Myeloid diff CP1 inactive | GFP autofluor inactive
CC(C)n1nnnc1C1c2ccccc2C(=O)N1Cc1ccco1 (stereo not drawn)	Myeloid diff MLP active (no result: cardiac RTF act, RTF Ca sens inh, CRFR2-BP ag, CRFBP-R2 block) | Myeloid diff CP1 inactive | GFP autofluor inactive
CN(Cc1ccccc1)C(=O)c1ccc(NC(=O)Cc2cccc(NC(=O)C3CCCN(C(=O)C4CCCCC4)C3)c2)cc1 (stereo not drawn)	none | Myeloid diff CP1 inactive | GFP autofluor inactive
CC1=NN(c2ccccc2C)C(=O)C1	none | Myeloid diff CP1 inactive | GFP autofluor inactive
CCN1CCN(CC(=O)Nc2ccc(S(=O)(=O)N3C(C)CCCC3C)cc2)CC1 (stereo not drawn)	none | Myeloid diff CP1 inactive | GFP autofluor inactive
N#Cc1c(N)n(-c2cccc(C(=O)O)c2)c2nc3ccccc3nc12	Myeloid diff MLP active, CRFBP-R2 block 57 | Myeloid diff CP1 inactive | GFP autofluor inactive
O=C(Cn1c(=O)cnc2ccccc21)Nc1cccc(S(=O)(=O)N2CCOCC2)c1	none
